Assay results published in PubChem BioAssay AID1159580 (chemical genetic matrix, 2015).
Values joined by “and” are separate entries in the source; they are usually repeats but may differ in a detail not shown here. Equal values may be shown once. About 2,000 (36%) of roughly 5,500 compounds were called active. About 18% were inconclusive and are not listed. Rule as the data show it: active = normalized growth mostly below about 0.91 (no sharp cut-off); inconclusive = no clear call, values can overlap the other calls; inactive = mostly above about 0.92. This is one part of the list.

Assay: chemical genetic growth profiling, strain panel (AID 1159580);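 also: tested at 20 µM; growth read once vehicle control cultures reached saturation at 30 °C; 1 = growth at the plate median or of vehicle wells; lower values mean less growth of the strain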
Conditions: growth OD

Measured: normalized growth

CCCN(CCC)C(=O)C(CCC(=O)O)NC(=O)c1ccccc1 (stereo unspecified)
inactive: S. cerevisiae deletion strains, locus YJR075W, strain HOC1, active compounds read low 0.988 | S. cerevisiae deletion strains, locus YKL009W, strain mrt4, active compounds read low 1.02 | S. cerevisiae deletion strains, locus YKL068W, active compounds read low 0.975 | S. cerevisiae deletion strains, locus YKL085W, strain MDH1 (second series), active compounds read low 0.987 | S. cerevisiae deletion strains, locus YKL085W, strain MDH1, active compounds read low 0.987 | S. cerevisiae deletion strains, locus YKL160W, strain elf1, active compounds read low 1.01 | S. cerevisiae deletion strains, locus YKL190W, strain CNB1, active compounds read low 0.988 | S. cerevisiae deletion strains, locus YKR001C, strain vps1, active compounds read low 0.995 | S. cerevisiae deletion strains, locus YKR026C, strain gcn3, active compounds read low 0.974 | S. cerevisiae deletion strains, locus YKR091W, strain srl3, active compounds read low 0.985 | S. cerevisiae deletion strains, locus YLL001W, strain dnm1, active compounds read low 0.973 | S. cerevisiae deletion strains, locus YLL026W, active compounds read low 0.993 | S. cerevisiae deletion strains, locus YLL041C, strain sdh2, active compounds read low 0.982 | S. cerevisiae deletion strains, locus YLR027C, strain aat2, active compounds read low 0.982 | S. cerevisiae deletion strains, locus YLR039C, strain RIC1, active compounds read low 0.987 | S. cerevisiae deletion strains, locus YLR058C, strain SHM2, active compounds read low 0.997 | S. cerevisiae deletion strains, locus YLR102C, strain apc9, active compounds read low 0.986 | S. cerevisiae deletion strains, locus YLR113W, strain HOG1, active compounds read low 0.96 | S. cerevisiae deletion strains, locus YLR221C, strain rsa3, active compounds read low 0.988 | S. cerevisiae deletion strains, locus YLR258W, strain gsy2, active compounds read low 0.973 | S. cerevisiae deletion strains, locus YLR262C, strain YPT6 (second series), active compounds read low 0.968 | S. cerevisiae deletion strains, locus YLR262C, strain YPT6, active compounds read low 0.998 | S. cerevisiae deletion strains, locus YLR268W, strain sec22, active compounds read low 0.955 | S. cerevisiae deletion strains, locus YLR320W, strain mms22, active compounds read low 0.987 | S. cerevisiae deletion strains, locus YLR330W, strain CHS5, active compounds read low 0.995 | S. cerevisiae deletion strains, locus YLR342W, strain FKS1 (second series), active compounds read low 1.08 | S. cerevisiae deletion strains, locus YLR342W, strain FKS1, active compounds read low 0.989 | S. cerevisiae deletion strains, locus YLR357W, strain rsc2, active compounds read low 0.964 | S. cerevisiae deletion strains, locus YLR370C, strain arc18, active compounds read low 0.984 | S. cerevisiae deletion strains, locus YLR371W, strain rom2, active compounds read low 0.986 | S. cerevisiae deletion strains, locus YLR384C, strain iki3, active compounds read low 0.982 | S. cerevisiae deletion strains, locus YLR418C, strain cdc73, active compounds read low 1 | S. cerevisiae deletion strains, locus YML016C, strain PPZ1, active compounds read low 1.01 | S. cerevisiae deletion strains, locus YML032C, strain rad52, active compounds read low 0.982 | S. cerevisiae deletion strains, locus YML120C, strain ndi1, active compounds read low 0.988 | S. cerevisiae deletion strains, locus YML124C, strain tub3, active compounds read low 0.988 | S. cerevisiae deletion strains, locus YMR058W, strain fet3, active compounds read low 0.983 | S. cerevisiae deletion strains, locus YMR078C, strain ctf18, active compounds read low 0.985 | S. cerevisiae deletion strains, locus YMR125W, strain sto1, active compounds read low 0.975 | S. cerevisiae deletion strains, locus YMR129W, active compounds read low 1 | S. cerevisiae deletion strains, locus YMR205C, strain PFK2, active compounds read low 0.992 | S. cerevisiae deletion strains, locus YMR223W, strain ubp8, active compounds read low 1.02 | S. cerevisiae deletion strains, locus YMR231W, strain pep5, active compounds read low 0.976 | S. cerevisiae deletion strains, locus YMR263W, strain SAP30, active compounds read low 0.99 and 1.01 | S. cerevisiae deletion strains, locus YMR307W, strain GAS1, active compounds read low 1.06 and 0.989 | S. cerevisiae deletion strains, locus YNL067W, strain RPL9B, active compounds read low 0.982 | S. cerevisiae deletion strains, locus YNL071W, strain lat1, active compounds read low 1 | S. cerevisiae deletion strains, locus YNL128W, strain TEP1, active compounds read low 0.983 | S. cerevisiae deletion strains, locus YNL153C, strain GIM3, active compounds read low 1 and 1.01 | S. cerevisiae deletion strains, locus YNL175C, strain NOP13, active compounds read low 1.01 | S. cerevisiae deletion strains, locus YNL183C, strain NPR1, active compounds read low 0.933 | S. cerevisiae deletion strains, locus YNL197C, strain WHI3, active compounds read low 1.08 | S. cerevisiae deletion strains, locus YNL209W, strain ssb2, active compounds read low 0.979 | S. cerevisiae deletion strains, locus YNL224C, strain SQS1, active compounds read low 1 | S. cerevisiae deletion strains, locus YNL233W, strain BNI4, active compounds read low 0.989 | S. cerevisiae deletion strains, locus YNL248C, strain rpa49, active compounds read low 0.948 | S. cerevisiae deletion strains, locus YNL250W, strain rad50, active compounds read low 0.982 | S. cerevisiae deletion strains, locus YNL271C, strain bni1, active compounds read low 0.988 | S. cerevisiae deletion strains, locus YNL298W, strain CLA4, active compounds read low 0.998 | S. cerevisiae deletion strains, locus YNL307C, strain MCK1, active compounds read low 0.996 | S. cerevisiae deletion strains, locus YNL322C, strain KRE1 (second series), active compounds read low 0.99 | S. cerevisiae deletion strains, locus YNL322C, strain KRE1, active compounds read low 0.982 and 1.01 | S. cerevisiae deletion strains, locus YNR049C, strain mso1, active compounds read low 0.968 | S. cerevisiae deletion strains, locus YNR052C, strain pop2, active compounds read low 0.991 | S. cerevisiae deletion strains, locus YOL006C, strain TOP1, active compounds read low 0.957 | S. cerevisiae deletion strains, locus YOL012C, strain htz1 1.01 | S. cerevisiae deletion strains, locus YOL147C, strain pex11, active compounds read low 0.995 | S. cerevisiae deletion strains, locus YOR001W, strain rrp6, active compounds read low 0.984 | S. cerevisiae deletion strains, locus YOR061W, strain CKA2, active compounds read low 1.01 | S. cerevisiae deletion strains, locus YOR069W, strain VPS5, active compounds read low 0.997 | S. cerevisiae deletion strains, locus YOR070C, strain gyp1, active compounds read low 0.99 | S. cerevisiae deletion strains, locus YOR080W, strain dia2, active compounds read low 0.969 | S. cerevisiae deletion strains, locus YOR083W, strain WHI5 (second series), active compounds read low 1.01 | S. cerevisiae deletion strains, locus YOR083W, strain WHI5, active compounds read low 0.98 | S. cerevisiae deletion strains, locus YOR106W, strain vam3, active compounds read low 0.975 | S. cerevisiae deletion strains, locus YOR136W, strain idh2, active compounds read low 0.989 | S. cerevisiae deletion strains, locus YOR144C, strain elg1, active compounds read low 0.977 | S. cerevisiae deletion strains, locus YOR184W, strain ser1, active compounds read low 0.993 | S. cerevisiae deletion strains, locus YOR231W, strain MKK1, active compounds read low 0.978 | S. cerevisiae deletion strains, locus YOR265W, strain rbl2, active compounds read low 0.987 | S. cerevisiae deletion strains, locus YOR270C, strain vph1, active compounds read low 0.919 | S. cerevisiae deletion strains, locus YOR290C, strain snf2, active compounds read low 0.988 | S. cerevisiae deletion strains, locus YOR316C, strain cot1, active compounds read low 0.977 | S. cerevisiae deletion strains, locus YPL051W, strain arl3, active compounds read low 0.987 | S. cerevisiae deletion strains, locus YPL055C, strain LGE1, active compounds read low 0.99 and 1.01 | S. cerevisiae deletion strains, locus YPL078C, strain atp4, active compounds read low 0.992 | S. cerevisiae deletion strains, locus YPL106C, strain sse1, active compounds read low 0.955 | S. cerevisiae deletion strains, locus YPL240C, strain hsp82, active compounds read low 0.986 | S. cerevisiae deletion strains, locus YPL241C, strain CIN2, active compounds read low 1 | S. cerevisiae deletion strains, locus YPL256C, strain CLN2, active compounds read low 0.965 | S. cerevisiae deletion strains, locus YPR119W, strain clb2, active compounds read low 0.989 | S. cerevisiae deletion strains, locus YPR141C, strain kar3, active compounds read low 0.984 | S. cerevisiae deletion strains, locus YPR163C, strain tif3, active compounds read low 0.977 | S. cerevisiae deletion strains, locus YPR167C, strain met16, active compounds read low 0.983 | S. cerevisiae deletion strains, strain wtn01, active compounds read low 0.987 | S. cerevisiae strains, strain wild type, active compounds read low 1
